From PubChem
FBPA Giardia inh: Giardia lamblia aldolase inhibition; A8B2U2; purified Giardia FBPA; Potency, µM (top dose mostly 59.6 µM), for the others: at the highest dose activity, negative = inhibition, usual class: inhibitors; 290,000 compounds, 0.71% hits; AID 2451; note: potency is the fitted concentration of half-maximal effect; % is set by controls: 0 for no effect and ±100 for the full control effect; nearly all actives have a fitted effect of over 55% in size
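40 nM FBPA preincubated 10 min at RT with compound (up to 57.5 uM final), then substrate plus GAPDH/TPI/NAD/arsenate coupling and diaphorase/resazurin added. Fluorescence read after 20 min at RT, 525/598 nm.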
CHX counter: counter-screen hit for Shiga toxin inhibitors, cycloheximide | cell reporter, cycloheximide protein synthesis inhibition counterscreen | max response, % | 300,000 compounds, 12% hits; in the data active = max response mostly above about 13%, no sharp cut-off; inactive = mostly below about 14%; note: read at 38.3 µM for the half of the compounds with a filed dose; 0% is about no effect
Sm TGR inh: S. mansoni TGR enzyme inhibition; Q962Y6; purified TGR, DTNB reduction, TNB absorbance 405 nm; Potency, µM (doses to about 114 µM), without a hit: at the highest dose activity change, negative = inhibition, usual class: inhibitors; 360,000 compounds, 3% hits; AID 485364; note: potency is the fitted concentration of half-maximal effect; % is set by controls: 0 for no effect and ±100 for the full control effect; nearly all actives have a fitted effect of over 60% in size
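Kinetic colorimetric format: TGR-catalysed, NADPH-driven DTNB reduction monitored via TNB absorbance. Enzyme dispensed at 20 nM; compound exposure 15 min at room temperature before reaction start.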
TbPYK inhibitor: blocks Trypanosoma brucei pyruvate kinase; Q57TT1; TbPYK enzyme, Kinase-Glo Plus ATP luminescence, 45 min; Potency, µM (doses to about 76.8 µM), for the others: at the highest dose activity, negative = inhibition, actives largely listed as inhibitors; 410,000 compounds, 0.12% hits; AID 624173; note: potency is the fitted concentration of half-maximal effect; % is set by controls: 0 for no effect and ±100 for the full control effect; nearly all actives have a fitted effect of over 50% in size
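Screened from lowest to highest concentration, compounds were pinned into TbPYK/substrate mixtures, and ADP (130 uM final) was added. Plates sat at room temperature for 45 min prior to Kinase-Glo Plus detection by luminescence.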
Shiga inhibitor: blocks Shiga toxin action in Vero cells; Vero cells, Shiga toxin protein synthesis inhibition reporter; inhibition, % at 38.7 µM; 290,000 compounds, 9.2% hits; in the data active = inhibition mostly above about 28%, no sharp cut-off; inactive = mostly below about 43%; note: 0% is about no effect
LmPK inh: blocks Leishmania mexicana pyruvate kinase activity. Q27686. purified LmPK, Kinase-Glo ATP luminescence, 1 h. Potency, µM (top dose mostly 57.5 µM), for the others: at the top dose activity change, negative = inhibition, hits mostly inhibitors. 290,000 compounds, 0.37% hits; note: potency is the fitted concentration of half-maximal effect; % is set by controls: 0 for no effect and ±100 for the full control effect
Target sequence (Q27686 whole entry, looked up): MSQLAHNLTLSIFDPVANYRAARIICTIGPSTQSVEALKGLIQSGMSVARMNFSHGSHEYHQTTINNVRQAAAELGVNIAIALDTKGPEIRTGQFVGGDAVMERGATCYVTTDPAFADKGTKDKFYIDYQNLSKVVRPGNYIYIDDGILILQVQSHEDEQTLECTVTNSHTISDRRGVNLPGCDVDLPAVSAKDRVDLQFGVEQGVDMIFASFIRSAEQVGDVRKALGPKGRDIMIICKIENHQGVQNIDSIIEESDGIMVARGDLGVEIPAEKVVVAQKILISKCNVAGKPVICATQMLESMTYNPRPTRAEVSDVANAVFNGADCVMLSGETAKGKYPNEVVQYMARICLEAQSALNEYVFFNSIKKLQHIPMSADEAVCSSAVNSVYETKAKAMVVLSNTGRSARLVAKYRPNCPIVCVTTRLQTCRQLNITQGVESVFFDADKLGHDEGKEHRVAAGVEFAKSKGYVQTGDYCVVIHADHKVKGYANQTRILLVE
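Purified LmPK (0.1 nM) converted ADP (0.1 mM) to ATP with PEP (0.5 mM) in imidazole buffer pH 7.2 with KCl and MgCl2, 1 h at room temperature. ATP was read by Kinase-Glo luminescence; data normalized to uninhibited and no-enzyme controls.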
* marks the source's active call; other numbers are inactive results; [ ] = remark or other dose. Only a selection was taken, and hits are over-represented in it overall. Unless noted, calls come from the whole dose curve; as a rule, active = well fitted curve in the direction sought with a large enough effect; inconclusive = small, poorly fitted or top-dose-only effect, or another doubt; inactive = no such curve, though single readings can be large; an effect the other way counts as inactive or inconclusive.

For COc1cccc(-c2nnc(SCC(=O)N3CC(C)CC(C)C3)o2)c1 (centres undefined) the results were FBPA Giardia inh 0%, CHX counter -7, Sm TGR inh 3%, TbPYK inhibitor 0%, Shiga inhibitor -12 and LmPK inh 17%.
Nc1nnc(SCc2cn3cc(Cl)ccc3n2)s1 was read as FBPA Giardia inh -3%, CHX counter 28*, Sm TGR inh 83%, TbPYK inhibitor 0%, Shiga inhibitor 84* and LmPK inh -5%.
`Cc1ccc(O)c(-c2cc(C(=O)Nc3cccnc3)[nH]n2)c1` gave FBPA Giardia inh 3%, CHX counter 31*, Sm TGR inh 1%, TbPYK inhibitor 2%, Shiga inhibitor 80* and LmPK inh -4%.
`COc1nc(NCc2ccco2)nc(N2CCC(C)CC2)n1` gave FBPA Giardia inh 3%, CHX counter -3, Sm TGR inh -14%, TbPYK inhibitor 2%, Shiga inhibitor 16 and LmPK inh 2%.
Cc1nc(NCc2ccccc2)c2nc(-c3ccccc3)n(C(C)CN(C)C)c2n1 (centres undefined) was read as FBPA Giardia inh -1%.
CC(C)c1nnc(NC(=O)c2cccnc2)s1 was read as FBPA Giardia inh -21%, CHX counter 31*, Sm TGR inh -6%, TbPYK inhibitor 4%, Shiga inhibitor 29 and LmPK inh 1%.
For Nn1c(SCC(=O)Nc2ccccc2F)nnc1-c1cccnc1 the results were FBPA Giardia inh 1%, CHX counter -4, Sm TGR inh 5%, TbPYK inhibitor -7%, Shiga inhibitor -2 and LmPK inh 0%.
Screening Cc1cc(C(=O)Nc2ccc3c(c2)OCCO3)c(C)o1 returned FBPA Giardia inh -5%, CHX counter 28*, Sm TGR inh -18%, TbPYK inhibitor -8%, Shiga inhibitor 68* and LmPK inh inconclusive.
`CCOC(=O)N1CCc2c(sc3c2c(=O)n(-c2ccccc2)c(=O)n3CC(=O)Nc2ccc(OC)cc2OC)C1` gave Sm TGR inh 5% and TbPYK inhibitor 1%.
For CCNc1ncc2nc(-c3cc(F)cc(F)c3)c(=O)n(CCC#N)c2n1 the results were FBPA Giardia inh 3%.
For O=C(CSc1nc2ccc(Cl)cc2[nH]1)NCc1ccco1 the results were FBPA Giardia inh -24%, CHX counter -2, Sm TGR inh 14µM*, TbPYK inhibitor 1%, Shiga inhibitor -11 and LmPK inh 0%.
For O=C(NC(=S)NCCC1=CCCCC1)c1ccccc1Br the results were FBPA Giardia inh -1%, CHX counter 27*, Sm TGR inh 2%, TbPYK inhibitor -11%, Shiga inhibitor 9 and LmPK inh 4%.
For Cc1ccccc1Cc1c(C)nc2nc(SCC(=O)N(C)c3ccccc3)nn2c1C the results were Sm TGR inh 6% and TbPYK inhibitor -1%.
CC(=O)Nc1ncc([N+](=O)[O-])s1 was read as TbPYK inhibitor 2%.
For Cc1cc(C)c2oc(C(=O)Nc3c(C)n(C)n(-c4ccccc4)c3=O)cc(=O)c2c1 the results were Sm TGR inh 8% and TbPYK inhibitor -4%.
Cn1c(SCc2nc3ccccc3s2)nnc1-c1cccs1 was read as FBPA Giardia inh -15%, CHX counter 60*, Sm TGR inh 0%, TbPYK inhibitor -13%, Shiga inhibitor 66* and LmPK inh 0%.
For Nc1ncnc2c1ncn2[C@@H]1O[C@@H](CO)[C@H](O)[C@H]1O the results were FBPA Giardia inh -1%[21.7 µM].
For c1ccc(CCCNc2ncccn2)cc1 the results were FBPA Giardia inh -12%, CHX counter 32*, Sm TGR inh 0%, TbPYK inhibitor 6%, Shiga inhibitor active and LmPK inh -3%.
Cc1ccc(/C=C2\Sc3ccccc3C2=O)s1 was read as FBPA Giardia inh -2%, CHX counter 14*, Sm TGR inh 11%, TbPYK inhibitor -3%, Shiga inhibitor 34* and LmPK inh 11µM*.
